Bioassay records as filed in PubChem.
Many of the other results were omitted from the sample, so hits are more common in it than they were.
AmpC detergent: blocks E. coli AmpC beta-lactamase in detergent assay | 370,000 compounds, 0.041% hits | AID 485294 | Potency, µM (highest dose often 114 µM), hits mostly inhibitors | AmpC hydrolysis of nitrocefin, absorbance 480 nm, 0.01% Triton | P00811; also: nearly all actives have a fitted effect of over 25% in size
Target sequence (P00811 whole entry, looked up): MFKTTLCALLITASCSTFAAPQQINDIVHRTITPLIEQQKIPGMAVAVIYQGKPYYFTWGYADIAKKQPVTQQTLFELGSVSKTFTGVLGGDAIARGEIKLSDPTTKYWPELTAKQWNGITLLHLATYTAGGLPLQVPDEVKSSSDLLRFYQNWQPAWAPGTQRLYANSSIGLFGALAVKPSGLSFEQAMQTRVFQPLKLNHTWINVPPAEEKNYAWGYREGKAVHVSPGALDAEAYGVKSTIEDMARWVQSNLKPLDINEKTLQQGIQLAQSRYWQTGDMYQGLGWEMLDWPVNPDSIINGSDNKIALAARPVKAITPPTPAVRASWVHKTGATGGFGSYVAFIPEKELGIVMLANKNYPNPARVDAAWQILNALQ
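20 mM phosphate pH 7.0 + 0.01% (detergent screen) or 0.0001% Triton X-100; 5.3 nM AmpC reagent; cpd preinc 15 min RT; nitrocefin (800 uM stock) to start; A480 q20 s × 4 min; Activity was normalised to no-enzyme and no-compound control wells.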
CHX counter: counter-screen hit for Shiga toxin inhibitors, cycloheximide; cell reporter, cycloheximide protein synthesis inhibition counterscreen; max response, %; 300,000 compounds, 12% hits; AID 2314; in the data active = max response mostly above about 13%, no sharp cut-off; inactive = mostly below about 14%; also: read at 38.3 µM for the half of the compounds with a filed dose
NS1 function inh: inhibitors of influenza NS1 protein function; 270,000 compounds, 0.4% hits; Potency, µM (top dose mostly 46.1 µM); calls by dose curve; also: actives are rising curves; nearly all actives have a fitted effect of over 50% in size
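Growth recovery, yeast-based: influenza A NS1 expressed in S. cerevisiae causes slow growth, and suppressors are detected by OD600. The parent strain without NS1 is used as positive control.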
AmpC inh no detg: blocks E. coli AmpC beta-lactamase in detergent-free assay; P00811; AmpC nitrocefin hydrolysis, absorbance 480 nm, 0.0001% Triton; Potency, µM (series often up to 57.1 µM), hits mostly inhibitors; 330,000 compounds, 0.52% hits; AID 485341; also: nearly all actives have a fitted effect of over 20% in size
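20 mM phosphate pH 7.0 + 0.01% (detergent screen) or 0.0001% Triton X-100; 5.3 nM AmpC reagent; cpd preinc 15 min RT; nitrocefin (800 uM stock) to start; A480 q20 s × 4 min; Activity was normalised to no-enzyme and no-compound control wells.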
Shiga inhibitor: inhibitors of Shiga toxin in Vero cells | Vero cells, Shiga toxin protein synthesis inhibition reporter | inhibition, % at 38.7 µM | 290,000 compounds, 9.2% hits; in the data active = inhibition mostly above about 28%, no sharp cut-off; inactive = mostly below about 43%
Of the large screens only hits and unclear results are named; the others gave an inactive call. Unless noted, calls follow the shape of the dose curve; as a rule, active = well fitted curve in the direction sought with a large enough effect; inconclusive = small, poorly fitted or top-dose-only effect, or another doubt; inactive = no such curve, though single readings can be large; an effect the other way counts as inactive or inconclusive.

Cc1ccc2cc(-c3noc(C(C)(C)C)n3)c(=O)[nH]c2c1	none
CC(=O)c1cccc(NC(=O)N2CCC(CN3CCCCC3)CC2)c1	none (no result: CHX counter, NS1 function inh, AmpC inh no detg, Shiga inhibitor)
CC(=O)Nc1ccc(C(=O)CSc2nnnn2C2CCCC2)cc1	CHX counter 15
O=C(COc1ccccc1)NCc1nnc2c3ccccc3c(-c3ccccc3)nn12	AmpC detergent inconclusive
O=c1c2c3c(sc2nc2sc(C4CC4)nn12)CCCC3	CHX counter 33
COc1ccc(Oc2ccccc2C=O)cc1	none
Cc1cccc(/C=N/NC(=O)NC23CC4CC(CC(C4)C2)C3)n1	CHX counter 20
O=C(OCC(=O)N1CCCCC1)c1cc2ccccc2cc1O	AmpC detergent inconclusive, CHX counter 24
CC(C(=O)N1CCc2ccccc2C1)N1C(=O)c2ccccc2C1=O (configuration not stated)	none
Cc1cccc(OCC(=O)NCc2nc(-c3ccccc3)no2)c1	none
Cc1ccc2c(c1Br)C(O)(CC(=O)c1ccc(F)cc1)C(=O)N2 (configuration not stated)	none (no result: CHX counter, NS1 function inh, AmpC inh no detg, Shiga inhibitor)
CS(=O)(=O)Nc1ccc(C2=NN(S(=O)(=O)c3ccc(F)cc3)C(c3ccco3)C2)cc1 (configuration not stated)	none (no result: NS1 function inh)
O=c1cc(Nc2ccc3c(c2)OCCO3)[nH]c(=O)n1C1CCCCC1	Shiga inhibitor 23
O=C(CCCCCn1c(=O)c2sccc2n(CC(=O)Nc2cc(C(F)(F)F)ccc2Cl)c1=O)NCc1ccccc1Cl	none (no result: CHX counter, NS1 function inh, AmpC inh no detg, Shiga inhibitor)
Cc1cc(C)c(NC(=O)CN2C(=O)CCSc3ccc(S(=O)(=O)N4CCCC4)cc32)c(C)c1	none (no result: CHX counter, NS1 function inh, AmpC inh no detg, Shiga inhibitor)
COc1ccc(-c2cc(C(=O)NCCc3ccc(OC)c(OC)c3)c3c(-c4ccc(F)cc4)[nH]nc3n2)cc1	none (no result: CHX counter, NS1 function inh, AmpC inh no detg, Shiga inhibitor)
O=C(N/N=C/c1c[nH]c2ccccc12)c1cccc(O)c1	CHX counter 26, Shiga inhibitor 70
c1ccc(C2Oc3ccccc3C3CC(c4cccs4)=NN32)cc1 (configuration not stated)	CHX counter 56, Shiga inhibitor 105
O=C(CS(=O)(=O)c1ccccc1)N1CCc2ccccc21	CHX counter 40, Shiga inhibitor 74
O=C(OCC#CCSc1nc2ccccc2o1)c1cc2ccccc2o1	CHX counter 15.2
COc1ccccc1-c1c(C(F)(F)F)oc2c(CN3CCCCC3C)c(O)ccc2c1=O (configuration not stated)	none (no result: CHX counter, NS1 function inh, AmpC inh no detg, Shiga inhibitor)
COC(=O)c1ccc(NC(=O)c2cccc(OC)c2)cc1	CHX counter 57, Shiga inhibitor 91
CC(C)(C)C(=O)COC(=O)c1ccc(O)cc1	AmpC detergent inconclusive, Shiga inhibitor 40
N#Cc1nc(-c2ccc(OCc3ccccc3Cl)cc2)oc1NCCCn1ccnc1	CHX counter 15, Shiga inhibitor 26
CCOC(=O)N1CCN(C(=O)c2ccc3c(c2)sc2nc(-c4ccccc4)cn23)CC1	CHX counter 53, Shiga inhibitor 43
COc1cccc(-n2c(=O)n(Cc3ccccc3)c(=O)c3[nH]cnc32)c1C	none
CCCc1cnc(N2CCN(C(=O)c3ccc(F)cc3)CC2)nc1	none
Cc1ccc(-c2nnc(Nc3ccc(F)cc3)c3ccccc23)cc1S(=O)(=O)NC(C)C	none (no result: CHX counter, NS1 function inh, AmpC inh no detg, Shiga inhibitor)
CC(=O)Nc1ccc(-c2csc(N/N=C(/C)c3ccccc3)n2)cc1	none
O=C(Nc1ccc(Cl)cc1F)c1oc(=O)c2ccccc2c1-c1ccccc1	none (no result: CHX counter, NS1 function inh, AmpC inh no detg, Shiga inhibitor)
Cc1cc(C)n(-c2nc3ccccc3nc2N2CCN(c3cccc(C(F)(F)F)c3)CC2)n1	none (no result: CHX counter, NS1 function inh, AmpC inh no detg, Shiga inhibitor)
Cn1c(=O)c2sccc2n2c(CCCC(=O)NCc3ccccc3)nnc12	none (no result: CHX counter, NS1 function inh, AmpC inh no detg, Shiga inhibitor)
CCOC(=O)CN1CC23C=CC(O2)C(C(=O)NC2CCCCCC2)C3C1=O (configuration not stated)	none
COC(=O)c1cc2oc3ccccc3c2n1CC(=O)Nc1ccc(C)cc1C	none (no result: CHX counter, NS1 function inh, AmpC inh no detg, Shiga inhibitor)
CC(C)n1nnnc1SCC(=O)NCCc1ccccc1	CHX counter 16
COc1ccc2c(c1)c(C(=O)N/N=C/c1ccc(O)c(O)c1)c(C)n2C	AmpC detergent inconclusive
CN(C)CCn1c(NC(=O)c2ccc(Cl)cc2)nc2ccccc21	CHX counter 38, Shiga inhibitor 89
Cc1cccc(NP(C)(=O)c2nc3c(s2)CCCC3)c1 (configuration not stated)	AmpC detergent inconclusive, CHX counter 25.1, Shiga inhibitor 37.3
COc1ccc(/C=N/N2C(=O)CN(C(=O)c3ccccc3)C2c2ccc(OC)cc2)cc1 (configuration not stated)	none
COc1cccc(C(=O)Nc2ccc(C(=O)c3ccccc3)cc2)c1	CHX counter 36 (no result: Shiga inhibitor)
COc1ccc(C(=O)Cn2nnc(-c3ccccc3F)n2)cc1	CHX counter 12
CCOC(=O)Cc1csc(NC(=O)Nc2cccc(OC)c2)n1	CHX counter 17
CCCCSc1nc(C)cc(SCC(=O)N/N=C/c2ccccc2)n1	none (no result: NS1 function inh)
Oc1cccc(-c2nc3ccccc3s2)c1	CHX counter 24, Shiga inhibitor 43
CC(C(=O)Nc1nc2ccccc2s1)n1cc([N+](=O)[O-])cn1 (configuration not stated)	none (no result: NS1 function inh)
COc1ccsc1C(=O)NCCN1CCOCC1	none
CCOc1cc(/C=C2\C(=O)N(c3ccc(C(N)=O)cc3)N=C2C)ccc1OC(=O)c1cccs1	NS1 function inh inconclusive
COCCNC(=O)c1c(C)oc2nc(C)nc(N3CCOCC3)c12	none (no result: CHX counter, NS1 function inh, AmpC inh no detg, Shiga inhibitor)
O=S(=O)(NCc1csc(-c2cccs2)n1)c1ccc(Cl)cc1	none
C=CCn1c(SCC(=O)Nc2ccccc2C)nnc1-c1ccncc1	none
C=CCNCCCOc1ccc(C)cc1Br	CHX counter 27, Shiga inhibitor 65
CC(Cc1cccs1)NC(=O)Nc1ccc(Cl)cc1 (configuration not stated)	CHX counter 28.7, Shiga inhibitor 88.5
CC(C)CSC1=NSC2=NC(=O)/C(=C\c3ccccc3)C(=N)N12	CHX counter 38.0, Shiga inhibitor 77.0 (no result: NS1 function inh)
O=C(NCCCc1ccccc1)c1ccc(F)cc1	CHX counter 34.5, Shiga inhibitor 54.9
Cc1ccc(OCCN2C(=O)c3ccccc3C2=O)cc1	CHX counter 31, Shiga inhibitor 108
COc1ccccc1OC(C)C(=O)Nc1c(C(=O)c2ccc(Cl)cc2)oc2ccccc12 (configuration not stated)	none (no result: CHX counter, NS1 function inh, AmpC inh no detg, Shiga inhibitor)
O=C(O)c1ccc(Nc2nc(-c3ccccc3)nc3ccccc23)cc1	CHX counter 20
O=C(COc1ccccc1Br)NC1CC1	CHX counter 15
O=C(NCCN1CCOCC1)C1(C(F)(F)F)C/C(=C\CCO)CCCO1 (configuration not stated)	none (no result: AmpC detergent, NS1 function inh, AmpC inh no detg)
O=C(CSc1nnc(-c2ccncc2)o1)c1cccc([N+](=O)[O-])c1	none
O=[N+]([O-])c1ccc(C2Oc3ccccc3C3CC(c4ccccc4)=NN32)s1 (configuration not stated)	CHX counter 61, Shiga inhibitor 114
Cc1cc2c(NCc3ccccc3)ncnc2s1	none (no result: Shiga inhibitor)
O=C(/C=C/c1ccc(-c2ccccc2)cc1)NCc1cccnc1	CHX counter 28 (no result: Shiga inhibitor)
